CSC inhib: blocks cancer stem cells. inhibition, % at 7.5 µM. AID 2717. hit rate 1.1% among 300,000. cancer stem cell-like cells viability, luminescence; in the data active = inhibition above about 75%; inconclusive = no clear call, values can overlap the other calls; tested in HMLE shEcad cells
697 NFkB inh: lowers PMA/ionomycin-induced NF-kB signal in 697 B cells. 697 B-cell NF-kB luciferase reporter, 16 h. inhibition, % at 4 µM. hit rate 0.33% among 330,000. AID 435022; in the data active = inhibition above about 35%
Jurkat NFkB inh: lowers PMA/ionomycin-induced NF-kB signal in Jurkat cells | hit rate 0.53% among 330,000 | PMA/ionomycin-induced NF-kB luciferase reporter, luminescence | AID 435003 | inhibition, % at 4 µM; in the data active = inhibition above about 50%
Mdm2 MdmX PPI: disrupts the human Mdm2-MdmX interaction; O15151+Q00987; SaOS-2 split-luciferase Mdm2/MdmX complementation, luminescence; inhibition, % at 8 µM; hit rate 3% among 330,000; AID 485346;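 active = inhibition of at least 50% at 8 µM in the primary screen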
aSyn 5UTR inh: MLPCN primary screen, SNCA 5' untranslated region; alpha-synuclein 5'UTR reporter, inhibitor activity; inhibition, % (tested at 7.5 µM); hit rate 0.82% among 300,000; in the data active = inhibition above about 60%; inconclusive = no clear call, values can overlap the other calls;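 note: H4 neuroglioblastoma cells stably carrying SNCA 5'UTR luciferase fusion; 0% = DMSO wells and 100% = positive control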
Gli-Sufu antag: antagonists of Gli-Sufu signaling; Sufu-KO-LIGHT fibroblasts, Gli luciferase reporter luminescence; inhibition, % at 5 µM; hit rate 0.74% among 340,000; AID 588413;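 active = inhibition above about 55%, limit read from the data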;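 note: 0% = DMSO-treated cells and 100% = wells with medium but no cells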
Mdm2-MdmX conf: human Mdm2/MdmX binding inhibition, confirmed; shares compounds with Mdm2 MdmX PPI; luminescent assay; inhibition, % at 8 µM; hit rate 55% among 10,000; AID 489028; in the data active = inhibition above about 40%
FLuc counter: counter-screen for Mdm2/MdmX inhibitors: full-length luciferase; shares compounds with Mdm2 MdmX PPI; SaOS-2 full-length luciferase counterscreen, luminescence; inhibition, % at 8 µM; hit rate 77% among 6,200; AID 504607;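 active = mean inhibition at 8 µM reaching about 37%, which flags the compound as non-specific, limit read from the data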;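 note: p53-null SaOS-2 cells with luciferase driven by a doxycycline-inducible promoter; compound on cells about two nights before reading with doxycycline added after day one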
* hit, by the source's call; ? = inconclusive; / = no result given. A selection: hits, their analogues and other compounds. The true share with any hit is near 4.5%.

SMILES	CSC inhib	697 NFkB inh	Jurkat NFkB inh	Mdm2 MdmX PPI	aSyn 5UTR inh	Gli-Sufu antag	Mdm2-MdmX conf	FLuc counter
O=c1c(Cc2c(F)cccc2Cl)c(O)ccn1C1CC1	-2	-1	2	1	-18	0	/	/
COc1ccccc1-c1nnc(SCC(=O)N2CCCC2)o1	2	-8	9	3	19	-20	/	/
Cc1ccccc1C(=O)N1CCN(c2ccc(NC(=O)c3cccc(OC(C)C)c3)cc2)CC1	-6	-61	19	53*	47	24	45*	55*
CN(C)S(=O)(=O)c1cc(C(=O)Nc2ccccc2C(=O)NC2CC2)ccc1Cl	/	-13	-21	-9	/	7	/	/
COc1ccc(-c2cc3ccccc3oc2=O)cc1NC(=S)NC(=O)c1ccc2c(c1)OCCO2	/	-68	-62	88*	-34	6	-35	/
O=C(CCl)Nc1ccc(Oc2cnc3ccccc3n2)cc1	0	30	12	67*	-53	1	49*	14
COc1cc(SC#N)ccc1N=Cc1c(C)[nH]n(-c2ccc(C)c(C)c2)c1=O	97*	10	-5	87*	8	0	91*	52*
Cc1c(-c2ccc(Cl)cc2)oc(=O)c2c(N)n(-c3ccccc3)nc12	41	-112	-40	86*	-58	25	7	/
COc1cc2c(-c3ccc4cc[nH]c4c3)c(-c3ccc(C#N)cc3)oc(=O)c2cc1OC	39	-45	-17	59*	/	21	35	52*
CCOC(=O)C1=C(COC(=O)[C@@H](NC(=O)c2cccc(C)c2)C(C)C)NC(=O)NC1C (some centres undefined)	-12	-4	1	-16	/	9	/	/
CC(=O)c1ccc(NC(=S)N2CCN(CCN3C(=O)c4cccc5cccc(c45)C3=O)CC2)cc1	14	11	-1	28	-12	1	/	/
NC(=O)[C@H]1CC2(CC(c3cccc(NC(=O)COc4ccc(Cl)cc4)c3)=NO2)CN1C(=O)C(c1ccccc1)c1ccccc1 (some centres undefined)	35	-19	6	60*	0	0	14	/
CCCCN1C(=O)Cc2c1nc(N)c1c(N)nc(N(CCC)CCC)c(C#N)c21	5	/	/	/	?	-7	/	/
COc1ccc(/C=C2/Sc3ccc(C(=O)NCCCN4CCOCC4)cc3NC2=O)cc1OC	7	-1	-16	76*	2	25	19	/
COc1ccc(Cn2cnc3c4cc(F)ccc4n(C)c3c2=O)cc1	1	-10	1	65*	/	-1	9	/
CCN1C(Nc2ccccc2)=NC[C@@H]1Cc1ccccc1	2	30	8	21	-1	2	/	/
Cc1cc(C)c2nc(-c3ccccn3)cc(C(=O)NCc3ccc(S(N)(=O)=O)cc3)c2c1	23	3	-4	54*	-31	9	-3	/
c1ccc2c(c1)ncn2-c1ccc(-c2ccnc(-c3ccncc3)n2)cc1	2	21	11	53*	-19	4	16	/
O=c1[nH][nH]c(-c2ccccc2O)c1C(C[N+](=O)[O-])c1ccc(Br)cc1 (centres undefined)	59	-3	7	54*	-95	16	23	/
COC(=O)c1cc(C(=O)N2CCN(c3cccc(C)c3C)CC2)cc([N+](=O)[O-])c1	57	-54	40	55*	78*	23	48*	54*
Cc1cc(C)c2nc(Cl)c(CN(Cc3ccco3)C(=O)Nc3ccccc3C)cc2c1	53	-7	45	63*	15	45	53*	98*
COc1ccc(N(CC(=O)N2CCC(Cc3ccccc3)CC2)S(C)(=O)=O)cc1	6	-14	5	-16	-1	34	/	/
O=C(COC(=O)C(O)c1ccccc1)NC12CC3CC(CC(C3)C1)C2 (centres undefined)	/	7	6	5	2	15	/	/
Cc1c(S(=O)(=O)N2CCN(c3ccc(F)cc3)CC2)c(=O)n(C)c(=O)n1C	0	2	4	-38	-12	3	/	/
COc1cccc2sc(Nc3nnc(-c4ccc(F)cc4)o3)nc12	107*	-39	-17	64*	5	-3	41*	67*
SMILES	CSC inhib	697 NFkB inh	Jurkat NFkB inh	Mdm2 MdmX PPI	aSyn 5UTR inh	Gli-Sufu antag	Mdm2-MdmX conf	FLuc counter
Cc1cc(C(=O)O/N=C(\N)c2ccc(C(C)(C)C)cc2)no1	9	-200	-105	-103	-223	-45	/	/
CC(=O)N1CCN(c2ccc(NC(=O)c3ccc([N+](=O)[O-])o3)cc2Cl)CC1	11	1	31	69*	49	27	68*	27
COc1ccc(C2CC(c3cccs3)=NN2C(=O)CSC2=NCCS2)cc1 (centres undefined)	19	3	-9	54*	-34	15	14	/
O=C1CC2C(CCC23OCCO3)c2ccc3ccccc3c21 (centres undefined)	/	/	/	/	/	-48	/	/
CCOC(=O)C1CCCN(C(=O)c2ccc3nc(-c4cccc(OC)c4)oc3c2)C1 (centres undefined)	51	-12	13	53*	-30	-32	79*	113*
C=CCNC(=S)NC(=O)c1csc([N+](=O)[O-])c1	0	10	-8	17	-39	-3	/	/
COc1ccc(-n2nc(C(=O)NCC(=O)NCc3ccc(F)cc3)c3ccccc3c2=O)cc1OC	/	13	-13	80*	0	-7	9	/
CCCc1c(NC(=O)Nc2ccc(F)cc2)cnn1-c1ccc(Cl)cc1	25	-113	-9	61*	40	-16	32	/
O=[N+]([O-])c1ccc(Nc2nc(N/N=C/c3cccc(F)c3)nc(N3CCCC3)n2)cc1	-2	32	0	43	-28	7	/	/
COc1cccc(C2C3=C(N=c4s/c(=C\c5ccc(OCC(=O)O)cc5)c(=O)n42)c2ccccc2CC3)c1 (centres undefined)	22	10	1	23	2	1	/	/
CN(c1cccc(NC(=O)CN2C(=O)c3ccccc3S2(=O)=O)c1)S(C)(=O)=O	-17	14	6	51*	28	18	39	82*
CC(C)N=C(NS(=O)(=O)c1ccccc1)C(Cl)(Cl)Cl	-2	13	9	83*	-15	47	60*	74*
Cc1cc(C)cc(Nc2cc(=O)n(C3CCCCC3)c(=O)[nH]2)c1	47	33	3	51*	19	0	15	/
O=C(OCC(=O)N1CCc2ccccc2C1)c1ccc(F)cc1Cl	-19	-13	-30	-11	/	4	/	/
